From PubChem BioAssay AID2590 (National Center for Advancing Translational Sciences (NCATS), 2010)
Results filed as inconclusive are left out. The source made the active and inactive calls. The call rests on the fitted dose curve; in most records, active means well fitted curve in the direction sought with a large enough effect; inconclusive means small, poorly fitted or top-dose-only effect, or another doubt; inactive means no such curve, though single readings can be large or run the other way.

What follows are compounds tested against Lysosomal acid glucosylceramidase (Homo sapiens) (UniProt P04062) (assay: qHTS Assay for Inhibitors and Activators of N370S glucocerebrosidase as a Potential Chaperone Treatment of Gaucher Disease: Primary Screen Confirmation). Details: N370S glucocerebrosidase enzyme activity, fluorogenic substrate; series mostly up to 54 µM; activity change, negative = inhibition: at the top concentration.
Chain of Lysosomal acid glucosylceramidase (Homo sapiens) (P04062 whole entry N409S): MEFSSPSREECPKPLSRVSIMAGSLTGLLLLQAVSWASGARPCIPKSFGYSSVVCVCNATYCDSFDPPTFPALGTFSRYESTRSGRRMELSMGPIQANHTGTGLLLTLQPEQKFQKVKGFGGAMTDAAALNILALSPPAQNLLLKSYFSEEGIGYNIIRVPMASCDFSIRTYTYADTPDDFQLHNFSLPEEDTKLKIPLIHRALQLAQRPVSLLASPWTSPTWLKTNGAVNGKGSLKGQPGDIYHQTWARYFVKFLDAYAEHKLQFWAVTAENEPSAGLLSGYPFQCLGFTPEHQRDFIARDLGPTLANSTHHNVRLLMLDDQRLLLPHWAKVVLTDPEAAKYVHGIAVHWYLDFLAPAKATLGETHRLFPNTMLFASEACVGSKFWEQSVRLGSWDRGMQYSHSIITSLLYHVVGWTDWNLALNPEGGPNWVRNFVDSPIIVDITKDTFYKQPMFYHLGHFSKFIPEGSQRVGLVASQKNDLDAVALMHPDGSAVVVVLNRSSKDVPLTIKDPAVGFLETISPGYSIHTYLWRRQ
Summary of the method: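 Patient-spleen homogenate carrying N370S GC (27 ug) in pH 5.0 citrate buffer with 0.01% Tween-20, 1 mM 4-methylumbelliferyl-beta-glucoside, 40 min at 37C; fluorescence 365/440 nm after NaOH/glycine stop; AC50 from Hill fits.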
Potency means the concentration at half of the fitted maximal effect.
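Wherever Potency is given: enzyme source is Gaucher patient spleen homogenate not purified recombinant protein.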
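Wherever activity change, negative = inhibition is given: 0% = enzyme with DMSO and -100% = no enzyme basal signal.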

Potency, active:
O=C(c1ccc2c(c1)OCCO2)N1CCN(c2nc(-c3cccs3)nc3ccccc23)CC1 3.66 µM
O=[N+]([O-])c1ccccc1S(=O)(=O)N1CCN(c2nc(-c3cccs3)nc3ccccc23)CC1 0.73 µM
O=S(=O)(c1cccnc1)N1CCN(c2nc(-c3cccs3)nc3ccccc23)CC1 3.18 µM
Cc1cc2[nH]c(=O)c(=O)[nH]c2cc1S(=O)(=O)N1CCN(c2cccc(C)c2C)CC1 4.11 µM
Cc1ccc(S(=O)(=O)N2CCN(c3nc(-c4ccc(CN5CCOCC5)s4)nc4ccccc34)CC2)cc1 11.3 µM
O=S(=O)(c1ccc(F)cc1F)N1CCN(c2nc(-c3cccs3)nc3ccccc23)CC1 1.27 µM
O=S(=O)(c1ccc2ccccc2c1)N1CCN(c2nc(-c3cccs3)nc3ccccc23)CC1 0.326 µM
O=S(=O)(c1ccc(F)cc1)N1CCN(c2nc(-c3ccccc3)nc3ccccc23)CC1 6.51 µM
O=S(=O)(c1nccs1)N1CCN(c2nc(-c3cccs3)nc3ccccc23)CC1 7.3 µM
Cc1ccc(S(=O)(=O)N2CCN(c3nc(-c4ccc(CN5CCNCC5)s4)nc4ccccc34)CC2)cc1 12.7 µM
S=C(NCCCc1cnc[nH]1)NCCCN(Cc1ccc(Cl)cc1)c1ncc(Br)cn1 1.79 µM
C#CCOCCOCCOCCNc1nc(N2CCN(C(=O)CCCCCCCCCCNC(=O)[C@H](CO)n3cc(CCCSC)nn3)CC2)nc(N2CCN(C(=O)CCCCCCCCCCNC(=O)[C@H](CCCN=C(N)N)n3cc(C[C@@H](C)CC)nn3)CC2)n1 6.51 µM
CC(C)OCCCNc1nc(-c2ccccc2)nc2ccccc12 4.01 µM
O=S(=O)(c1ccc2ncccc2c1)N1CCN(c2nc(-c3cccs3)nc3ccccc23)CC1 0.8 µM
S=C(NCCCc1cnc[nH]1)NCCCN(Cc1ccc(Cl)cc1)c1ccc(-c2ccccc2)cn1 1.27 µM
CN(CCCN(Cc1ccc(Cl)cc1)c1ccc(Br)cn1)C(=S)NCCCc1cnc[nH]1 2.53 µM
CCN(CC)c1ccc(Br)cn1 9.18 µM
Cc1cc(NC(=O)CCS(=O)(=O)c2ccc3c(c2)NC(=O)C(C)S3)ccc1Br (centres undefined) 6.51 µM
O=S(=O)(c1ccccc1C(F)(F)F)N1CCN(c2nc(-c3cccs3)nc3ccccc23)CC1 0.41 µM
Cc1cc(C)cc(S(=O)(=O)N2CCN(c3nc(-c4cccs4)nc4ccccc34)CC2)c1 1.03 µM

Activity change, negative = inhibition, inactive:
CCOc1ccccc1NC(=O)CN(c1ccc(C)cc1)S(=O)(=O)c1c(C)noc1C 20.7%
Cc1ccc(S(=O)(=O)N2CCN(c3nc(-c4ccc(F)cc4)nc4cc(Cl)ccc34)CC2)cc1 2.08%
CC(=O)Nc1ccc(NC(=O)COc2ccccc2C(=O)Nc2cccc(Cl)c2Cl)cc1 -7.21%
Cc1cc2nn(-c3ccc(Cl)cc3)nc2cc1N 6.68%
Oc1ccccc1Nc1nc(NCC2CCCO2)c2ccccc2n1 (centres undefined) -38.7%
COc1ccc(CN(CCCN)c2ccc(Br)cn2)cc1 -27%
Cc1nc2nc(-c3ccccc3)cn2nc1C 8.02%
Cc1cccc(NC(=S)Nc2cccc(C)n2)n1 11.5%
N#C/C(=C\c1c(Oc2ccccc2Cl)nc2ccccn2c1=O)C(=O)NC1CCS(=O)(=O)C1 (centres undefined) 1.08%
